This is an account of results in PubChem BioAssay (EPA / NIEHS).

Molecules are shown by their SMILES. Records with an inconclusive call do not appear. Activity calls are given as the source filed them. Rule for the calls: active = hit-call score of the fitted dose curve at least 0.9, where 1 is the maximum; inconclusive = response in the unintended direction; inactive = score below 0.9.

Sequence of human Serotonin, 5-Hydroxytryptamine Receptor 5A (5HT5A), HTR5A (gene 3361) (P47898 whole entry, looked up): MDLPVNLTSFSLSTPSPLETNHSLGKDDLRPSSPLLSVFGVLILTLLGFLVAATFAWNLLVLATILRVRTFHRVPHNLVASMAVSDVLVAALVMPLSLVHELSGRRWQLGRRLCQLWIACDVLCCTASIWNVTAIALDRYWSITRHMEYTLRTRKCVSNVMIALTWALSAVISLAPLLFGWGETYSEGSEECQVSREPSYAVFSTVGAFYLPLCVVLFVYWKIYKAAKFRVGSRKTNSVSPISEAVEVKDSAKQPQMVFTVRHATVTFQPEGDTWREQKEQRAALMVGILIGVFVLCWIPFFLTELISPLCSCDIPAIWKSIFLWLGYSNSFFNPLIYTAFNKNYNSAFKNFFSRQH

For this assay, the target named is human Serotonin, 5-Hydroxytryptamine Receptor 5A (5HT5A), HTR5A (gene 3361) (UniProt P47898). The assay is described as follows: NVS_GPCR_h5HT5A: NovaScreen (NVS) G Protein-Coupled Receptor Assay for human Serotonin, 5-Hydroxytryptamine Receptor 5A (5HT5A) (AID 2283251). How it is done:
NVS_GPCR_h5HT5A is a biochemical, single-readout assay that uses extracted gene-proteins from HEK293 in a cell-free assay. Measurements were taken 1 hour after chemical dosing in a 96-well plate.NVS_GPCR_h5HT5A is one of one assay component(s) measured or calculated from the NVS_GPCR_h5HT5A assay. It is designed to make measurements of radioligand binding, a form of binding reporter, as detected with scintillation counting signals by Filter-based radiodetection technology.Data from the assay component NVS_GPCR_h5HT5A was analyzed into 1 assay endpoint. This assay endpoint, NVS_GPCR_h5HT5A, was analyzed in the positive analysis fitting direction relative to DMSO as the negative control and baseline of activity. Using a type of binding reporter, loss-of-signal activity can be used to understand changes in the binding as they relate to the gene HTR5A. Furthermore, this assay endpoint can be referred to as a primary readout, because the performed assay has only produced 1 assay endpoint. To generalize the intended target to other relatable targets, this assay endpoint is annotated to the gpcr intended target family, where the subfamily is rhodopsin-like receptor.
Binding assays used specific radioligands (tritiated, iodinated) with non-radioactive competitive displacement ligands in agonist or antagonist protocols (as indicated) and various reference compounds and inhibitors to titrate specific binding to receptors and transporters. Most enzyme assays (CYPs, kinases, phosphatases, proteases, HDACs) used recombinant protein and specific substrates (fluorescence mostly, some colorimetric and radioactive) and inhibitors, followed by a biochemical separation of substrate and product. All assays for the biochemical HTS were initially run in duplicate at a single concentration (10 uM for CYP450 assays and 25 uM for all others). […] Each assay was run with positive and negative controls, and concurrent controls on every plate. The follow-up (secondary) screen tested active chemical-pairs in concentration series, as well as a few additional assays not tested in the primary screen, some selected negative inactives, and several cases re-run in the concentration series for confirmatory purposes.
For orientation: AC50 means the concentration at which the activity in the assay is half-maximal. Consider `CN(C)CCCN1c2ccccc2Sc2ccc(Cl)cc21`, for which the half-maximal activity concentration (AC50) was 1.35 µM (active).
`CN(C)C(=O)NC1(c2ccccc2)CCN(CCC[C@]2(c3ccc(Cl)c(Cl)c3)CCCN(C(=O)c3ccccc3)C2)CC1`: the result was inactive.
Take `CCN(CC)CCOc1ccc(C(=C(Cl)c2ccccc2)c2ccccc2)cc1`: the AC50 was 1.46 µM (active).
For `O=C(O)c1[nH]n(-c2ccc(S(=O)(=O)O)cc2)c(=O)c1N=Nc1ccc(S(=O)(=O)O)cc1`, the outcome was inactive.
Still for that read-out and setting: the result for `CC(=O)O[C@]1(C(C)=O)CC[C@H]2[C@@H]3C=C(Cl)C4=CC(=O)[C@@H]5C[C@@H]5[C@]4(C)[C@H]3CC[C@@]21C` reads “inactive”.
As for `CCCCCCCCCCCCCCOS(=O)(=O)O`, the half-maximal activity concentration (AC50) is 20.3 µM (active).
Same read-out and setting: for `CSc1ccc(Oc2ccc(S(N)(=O)=O)cc2CN(C)C)cc1C` the value was 7.53 µM (active).
In the case of `Cc1cc(Cc2ccc(N)c(C)c2)ccc1N`, the compound was called inactive.
Still for that read-out and setting: the result for `CCc1nc(N)nc(N)c1-c1ccc(Cl)cc1` reads “inactive”; that for `COc1ccc(OC(F)(F)F)cc1CN[C@H]1CCCN[C@H]1c1ccccc1`, “inactive”.
In the case of `CCC(C)N(C)C(=O)c1cc2ccccc2c(-c2ccccc2Cl)n1` (stereo unspecified), the half-maximal activity concentration (AC50) was 15.9 µM (active).
